According to PubChem BioAssay AID1159580 (chemical genetic matrix, 2015):
Hit rate of the full screen: of about 5,500 compounds, about 2,000 (36%) were called active. Another 18% or so got no clear call; they are omitted. Rule as the data show it: active = normalized growth mostly below about 0.91 (no sharp cut-off); inconclusive = no clear call, values can overlap the other calls; inactive = mostly above about 0.92. Some of the results follow.

Test: chemical genetic growth profiling, strain panel (AID 1159580);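 also: tested at 20 µM; growth read once vehicle control cultures reached saturation at 30 °C; 1 = growth at the plate median or of vehicle wells; lower values mean less growth of the strain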
Conditions: growth OD

Measured: normalized growth

CN1CC(CO)=C[C@@H]2c3cccc4[nH]cc(c34)C[C@H]21
inactive: S. cerevisiae deletion strains, locus YAL013W, strain DEP1, active compounds read low 0.994 | S. cerevisiae deletion strains, locus YBR021W, strain FUR4, active compounds read low 1.02 | S. cerevisiae deletion strains, locus YBR229C, strain ROT2, active compounds read low 0.967 | S. cerevisiae deletion strains, locus YCL029C, strain bik1, active compounds read low 1.01 | S. cerevisiae deletion strains, locus YDL035C, strain GPR1, active compounds read low 0.99 | S. cerevisiae deletion strains, locus YDL074C, strain BRE1, active compounds read low 0.957 | S. cerevisiae deletion strains, locus YDL101C, strain DUN1, active compounds read low 0.97 | S. cerevisiae deletion strains, locus YDL134C, strain PPH21, active compounds read low 0.998 | S. cerevisiae deletion strains, locus YDL185W, strain tfp1, active compounds read low 0.982 | S. cerevisiae deletion strains, locus YDL192W, strain arf1, active compounds read low 1.01 | S. cerevisiae deletion strains, locus YDR101C, strain arx1, active compounds read low 1.01 | S. cerevisiae deletion strains, locus YDR150W, strain NUM1, active compounds read low 0.991 | S. cerevisiae deletion strains, locus YDR162C, strain NBP2, active compounds read low 0.964 | S. cerevisiae deletion strains, locus YDR318W, strain mcm21, active compounds read low 1.02 | S. cerevisiae deletion strains, locus YDR388W, active compounds read low 1.01 | S. cerevisiae deletion strains, locus YDR502C, strain sam2, active compounds read low 0.993 | S. cerevisiae deletion strains, locus YEL061C, strain CIN8, active compounds read low 0.995 | S. cerevisiae deletion strains, locus YER110C, active compounds read low 1.01 | S. cerevisiae deletion strains, locus YER155C, strain BEM2, active compounds read low 1.01 | S. cerevisiae deletion strains, locus YER167W, strain BCK2, active compounds read low 1.01 | S. cerevisiae deletion strains, locus YGL078C, strain dbp3, active compounds read low 0.997 | S. cerevisiae deletion strains, locus YGL086W, strain mad1, active compounds read low 1.01 | S. cerevisiae deletion strains, locus YGL248W, strain PDE1, active compounds read low 0.988 | S. cerevisiae deletion strains, locus YGR078C, strain PAC10, active compounds read low 0.977 | S. cerevisiae deletion strains, locus YGR135W, strain pre9, active compounds read low 0.985 | S. cerevisiae deletion strains, locus YGR229C, strain SMI1, active compounds read low 0.992 | S. cerevisiae deletion strains, locus YGR252W, strain gcn5, active compounds read low 1.05 | S. cerevisiae deletion strains, locus YHR030C, strain SLT2, active compounds read low 1.01 | S. cerevisiae deletion strains, locus YHR079C, strain IRE1 (second series), active compounds read low 1.01 | S. cerevisiae deletion strains, locus YHR094C, strain hxt1, active compounds read low 1.01 | S. cerevisiae deletion strains, locus YHR129C, strain ARP1, active compounds read low 1.01 | S. cerevisiae deletion strains, locus YHR200W, strain rpn10, active compounds read low 1.01 | S. cerevisiae deletion strains, locus YIL066C, strain RNR3, active compounds read low 0.983 | S. cerevisiae deletion strains, locus YIL073C, strain SPO22, active compounds read low 1.05 | S. cerevisiae deletion strains, locus YIL125W, strain kgd1, active compounds read low 0.996 | S. cerevisiae deletion strains, locus YIR030C, strain dcg1, active compounds read low 1 | S. cerevisiae deletion strains, locus YJL095W, strain BCK1, active compounds read low 0.995 | S. cerevisiae deletion strains, locus YJL134W, strain LCB3, active compounds read low 0.989 | S. cerevisiae deletion strains, locus YJL168C, strain set2, active compounds read low 0.998 | S. cerevisiae deletion strains, locus YJL187C, strain SWE1 (second series), active compounds read low 0.975 | S. cerevisiae deletion strains, locus YJR043C, strain POL32, active compounds read low 1.03 | S. cerevisiae deletion strains, locus YJR075W, strain HOC1, active compounds read low 0.945 | S. cerevisiae deletion strains, locus YKL009W, strain mrt4, active compounds read low 1.01 | S. cerevisiae deletion strains, locus YKL068W, active compounds read low 0.999 | S. cerevisiae deletion strains, locus YKL085W, strain MDH1 (second series), active compounds read low 1.02 | S. cerevisiae deletion strains, locus YKL085W, strain MDH1, active compounds read low 1.02 | S. cerevisiae deletion strains, locus YKL190W, strain CNB1, active compounds read low 0.994 | S. cerevisiae deletion strains, locus YKR001C, strain vps1, active compounds read low 1.02 | S. cerevisiae deletion strains, locus YLR039C, strain RIC1, active compounds read low 0.954 | S. cerevisiae deletion strains, locus YLR058C, strain SHM2, active compounds read low 0.982 | S. cerevisiae deletion strains, locus YLR102C, strain apc9, active compounds read low 1 | S. cerevisiae deletion strains, locus YLR262C, strain YPT6, active compounds read low 0.957 | S. cerevisiae deletion strains, locus YLR268W, strain sec22, active compounds read low 0.975 | S. cerevisiae deletion strains, locus YLR330W, strain CHS5, active compounds read low 1 | S. cerevisiae deletion strains, locus YLR342W, strain FKS1 (second series), active compounds read low 1.03 | S. cerevisiae deletion strains, locus YLR371W, strain rom2, active compounds read low 1.01 | S. cerevisiae deletion strains, locus YLR418C, strain cdc73, active compounds read low 0.966 | S. cerevisiae deletion strains, locus YML016C, strain PPZ1, active compounds read low 1 | S. cerevisiae deletion strains, locus YML032C, strain rad52, active compounds read low 1.01 | S. cerevisiae deletion strains, locus YML124C, strain tub3, active compounds read low 1.01 | S. cerevisiae deletion strains, locus YMR078C, strain ctf18, active compounds read low 1.01 | S. cerevisiae deletion strains, locus YMR223W, strain ubp8, active compounds read low 1.02 | S. cerevisiae deletion strains, locus YMR263W, strain SAP30, active compounds read low 0.955 | S. cerevisiae deletion strains, locus YMR307W, strain GAS1, active compounds read low 1.06 | S. cerevisiae deletion strains, locus YNL067W, strain RPL9B, active compounds read low 0.987 | S. cerevisiae deletion strains, locus YNL128W, strain TEP1, active compounds read low 0.939 | S. cerevisiae deletion strains, locus YNL153C, strain GIM3, active compounds read low 0.975 | S. cerevisiae deletion strains, locus YNL233W, strain BNI4, active compounds read low 0.99 | S. cerevisiae deletion strains, locus YNL250W, strain rad50, active compounds read low 0.988 | S. cerevisiae deletion strains, locus YNL271C, strain bni1, active compounds read low 1.01 | S. cerevisiae deletion strains, locus YNL298W, strain CLA4, active compounds read low 1.01 | S. cerevisiae deletion strains, locus YNL307C, strain MCK1, active compounds read low 1.02 | S. cerevisiae deletion strains, locus YNL322C, strain KRE1, active compounds read low 0.982 | S. cerevisiae deletion strains, locus YNR052C, strain pop2, active compounds read low 1.01 | S. cerevisiae deletion strains, locus YOL006C, strain TOP1, active compounds read low 0.983 | S. cerevisiae deletion strains, locus YOL012C, strain htz1 1.85 | S. cerevisiae deletion strains, locus YOL147C, strain pex11, active compounds read low 1.01 | S. cerevisiae deletion strains, locus YOR061W, strain CKA2, active compounds read low 0.963 | S. cerevisiae deletion strains, locus YOR069W, strain VPS5, active compounds read low 1 | S. cerevisiae deletion strains, locus YOR136W, strain idh2, active compounds read low 1.01 | S. cerevisiae deletion strains, locus YOR144C, strain elg1, active compounds read low 1.01 | S. cerevisiae deletion strains, locus YOR184W, strain ser1, active compounds read low 1.02 | S. cerevisiae deletion strains, locus YOR316C, strain cot1, active compounds read low 1 | S. cerevisiae deletion strains, locus YPL055C, strain LGE1, active compounds read low 0.938 | S. cerevisiae deletion strains, locus YPL241C, strain CIN2, active compounds read low 0.997 | S. cerevisiae deletion strains, locus YPR119W, strain clb2, active compounds read low 1.01 | S. cerevisiae deletion strains, locus YPR141C, strain kar3, active compounds read low 0.998 | S. cerevisiae deletion strains, locus YPR163C, strain tif3, active compounds read low 1.01 | S. cerevisiae deletion strains, locus YPR167C, strain met16, active compounds read low 0.996 | S. cerevisiae deletion strains, strain wtn01, active compounds read low 0.995 | S. cerevisiae strains, strain wild type, active compounds read low 0.99
